Measurements taken from PubChem BioAssay AID1863 (Southern Research Specialized Biocontainment Screening …, 2009).
Screen size: about 300,000 compounds; about 480 (0.16%) were called active.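 Rule for the calls: active = inhibition over 29.93%, a cutoff 3 SD above the screen mean, later confirmed by dose response; inconclusive = inhibition over 29.93% but no dose response follow-up; inactive = inhibition at most 29.93% or unconfirmed.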 A selection follows. Measured potencies and affinities stand elsewhere.

Assay: inhibitors of PhoP regulon expression, primary screen, Salmonella Typhimurium, GFP reporter (AID 1863);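 note: 0% = low Mg2+ inducing control and 100% = high Mg2+ repressing control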
Settings: S. Typhimurium PhoP-regulated promoter GFP reporter, 4 h; at 50 µM; stronger effect = higher value

inhibition, inactive:
O=C(c1cc2ccc([N+](=O)[O-])cc2oc1=O)N1CCOCC1 -3.48%
O=C(COc1ccc(S(=O)(=O)N2CCCCC2)cc1)Nc1ccccc1F -6.38%
O=C(c1ccc(N2CCN(C3CC(=O)N(Cc4cccs4)C3=O)CC2)cc1)c1cccnc1 (centres undefined) 4.02%
O=C(O)c1ccn2c(C(=O)c3ccccc3)c(-c3ccccc3)cc2c1 -13.9%
Cc1cc(C)c(NC(=O)c2cc(S(=O)(=O)N3CCOCC3)ccc2F)c(C)c1 -1.33%
CN1CCN(c2c(F)cc3c(=O)c(C(=O)O)cn(CCF)c3c2F)CC1 -2.24%
C[C@H]1COc2c(N3CCN(C)CC3)c(F)cc3c(=O)c(C(=O)O)cn1c23 -9.45%
CCn1cc(C(=O)NCC2CCCO2)c(=O)c2cc(F)c(N3CCN(C)CC3)cc21 (centres undefined) 0.68%
C[C@H]1COc2c(C3(N)CC3)c(F)cc3c(=O)c(C(=O)O)cn1c23 -7.84%
CCOc1ccc(C(=O)Nc2ccc(N3CCN(C)CC3)cc2)cc1 -7.33%
CCOc1ccc(C(=O)Nc2ccc(S(=O)(=O)N3CCN(C)CC3)cc2)cc1 8.02%
Cc1cc(C)n(CC(=O)N2c3ccccc3Sc3ccc(C(F)(F)F)cc32)n1 -5.1%
Cc1cc[n+](-c2[nH]c(=O)sc2/C=N/N=C(\[O-])CCn2c3ccccc3c3ccccc32)cc1 1.47%
Cn1c(=O)oc2cc(S(=O)(=O)NCCC(=O)N3CCc4ccccc4C3)ccc21 -8.83%
COc1ccc(C(CNS(=O)(=O)c2ccc(F)cc2)N2CCN(C)CC2)cc1 (centres undefined) 3.53%
NC(=O)COC(=O)C12CC3CC(CC(O)(C3)C1)C2 17.4%
CCOc1ccc(C(C)=O)cc1CSc1nc(C)cc(C)n1 4.1%
CC(=O)c1cccc(NC(=O)NC2CCCCC2)c1 -2.42%
COCCn1c(-c2ccc(Cl)cc2)cnc1SCC(=O)NCCc1ccc(OC)c(OC)c1 12.7%
C=COCCn1c(-c2nonc2N)nc2ccccc21 18.4%
CCOC(=O)C[N+](C)(C)CCOC1CC2CCC1(C)C2(C)C (centres undefined) 6.45%
CCCCOC(=O)C[N+](C)(C)CCOC1CC2CCC1(C)C2(C)C (centres undefined) -9.77%
CC(C)CCOC(=O)C[N+](C)(C)CCOC1CC2CCC1(C)C2(C)C (centres undefined) -2.94%
CCCOC(=O)C[N+](C)(C)CCOC1CC2CCC1(C)C2(C)C (centres undefined) -23.2%
CC(C)CCNC(=O)C1(c2cccs2)CCOCC1 -3.36%
O=C(NCc1ccccn1)Nc1cccc(Cl)c1Cl 7.04%
O=C1C=C(O)c2cccc(O)c2C1=O 4.81%
O=C1C=C(O)c2c(O)cccc2C1=O 5.73%
CC(=O)c1cccc(NC(=O)CCc2nnc3ccc(N4CCOCC4)nn23)c1 9.13%
Cc1ccc(-c2csc3nc4c5ccccc5c(NCCCN5CCOCC5)nn4c(=O)c23)cc1 2.89%
O=c1c2ccccc2nc2c3ccccc3c(NCCN3CCOCC3)nn12 -8.49%
COc1cccc(/C=N/NC(=O)c2ccc(CN3c4cccc5cccc(c45)S3(=O)=O)cc2)c1 -6.43%
OC(CNCCc1ccc(Cl)cc1)COc1ccc2ccccc2c1 (centres undefined) 7.14%
Cc1cc(OCC(O)CNC(C)(C)C)ccc1Cl (centres undefined) -6.41%
Cc1nc(N)nc(N/N=C/c2ccccc2)n1 -5.41%
COCC(C)NS(=O)(=O)c1ccccc1 (centres undefined) -1.07%
CC(=O)c1cccc(NC(=O)c2sc3nc4n(c(=O)c3c2C)CCCCC4)c1 11.4%
NC(=S)N/N=C/c1c(O)ccc2ccccc12 -8.26%
O=C(CN1CCOCC1)N/N=C/c1c(O)ccc2ccccc12 3.4%
O=C(CN1CCCc2ccccc21)N/N=C/c1c(O)ccc2ccccc12 41.7%
Oc1ccc2ccccc2c1/C=N/Nc1ccccc1 -2.22%
CCc1nccn1CCC(=O)N1CCCC(N2CCN(c3cccc(Cl)c3)CC2)C1 (centres undefined) -2.69%
CN1CCCN(C(=O)c2cccc3ccccc23)CC1 -0.73%
O=C1CC(C(=O)N2CCN(c3ccc(F)cc3)CC2)CN1CCc1ccccc1 (centres undefined) 5.66%
CCCN(CC(=O)Nc1ccccc1C)C(=O)COc1ccc2c(c1)CCC2 -2.3%
CN1CCCN(C(=O)c2c(F)cccc2Cl)CC1 -6.36%
CCCS(=O)(=O)N1CCN(C(=O)COc2ccccc2)CC1 1.1%
O=C(C[n+]1cc(-c2ccc(Cl)cc2)n2c1CCC2)N1c2ccccc2Sc2ccccc21 17.8%
O=C(C[n+]1cc(-c2ccc(F)cc2)n2c1CCC2)Nc1nc(-c2ccccc2)cs1 14.9%
Cn1c(NC(=O)C[n+]2cc(-c3ccc(Cl)cc3)n3c2CCC3)cc(=O)n(C)c1=O 4.64%
Cn1c(NC(=O)C[n+]2cc(-c3ccc(F)cc3)n3c2CCC3)cc(=O)n(C)c1=O 4.11%
O=C(C[n+]1cc(-c2ccccc2)n2c1CCC2)N1c2ccccc2Sc2ccccc21 9.1%
O=C(C[n+]1cc(-c2ccccc2)n2c1CCC2)Nc1nc(-c2ccccc2)cs1 2.36%
CC1CCc2c(nc3ncnn3c2N2CC(C)OC(C)C2)C1 (centres undefined) -10.6%
Cc1ccc(S(=O)(=O)CCC(=O)Oc2ccc(-c3nnco3)cc2)cc1 -2.63%
COc1cccc(CN2CCN(Cc3cc(OC)c(OC)cc3OC)CC2)c1 -6.37%
O=C(N/N=C/c1ccccc1F)c1cccc2ccccc12 -1.58%
COc1ccc(C(=O)N/N=C/c2c[nH]c3ccccc23)cc1 4.37%
COc1ccc2cc(C(=O)N/N=C/c3sc4ccccc4c3O)ccc2c1 9.41%
O=C(N/N=C/c1ccccc1O)c1cccc2ccccc12 7.21%
CCC(=O)N1CCc2cc(Br)cc(S(=O)(=O)CCC(=O)NCCOC)c21 1.63%
COC(=O)[C@@H](NC(=O)Nc1ccc(OC(F)(F)F)cc1)C(C)C -9.58%
O=C1CC(c2ccccc2Cl)Cc2c1cnn2-c1nc2ccccc2s1 (centres undefined) -5.22%
Cc1nn(C)c(C)c1CN(C)C(=O)CCCC(=O)O -3.44%
CCOc1ccccc1-c1ccc(C(=O)NCc2ccccc2)o1 -2.75%
Cc1c(Cl)cccc1NC(=O)CNC(=O)c1ccc(F)cc1 -6.63%
O=C1C(=O)N(CCO)C(c2cccc(F)c2)/C1=C(\O)c1ccc(Cl)cc1 (centres undefined) 0.663%
O=C(COC(=O)CCCN1C(=O)c2cccc3cccc(c23)C1=O)Nc1cccc(Br)c1 5.32%
Cc1ccc(C2=NN(CC(=O)NCc3ccccn3)C(=O)CC2)cc1 15.1%
O=C(Nc1cccc(Cl)c1)NC1CCS(=O)(=O)C1 (centres undefined) 0.08%
CCCCCC[N+](C)(C)CC/C=C1/c2ccccc2Sc2ccc(Cl)cc21 -5.82%
CCCCCCCCCCC[N+](C)(C)CC/C=C1/c2ccccc2Sc2ccc(Cl)cc21 0.18%
CCC(Sc1ccccc1C(=O)O)C(=O)O (centres undefined) -0.12%
O=C(O)c1ccccc1SSc1ccccc1C(=O)O -0.72%
CCNC1=C(Cl)C(=O)c2ccccc2C1=O 22.7%
O=C1C(Cl)=C(Nc2ccccc2)C(=O)c2ccccc21 4.63%
O=C(CCCN1C(=O)c2ccccc2C1=O)Nc1ccccn1 -1.86%
CCC1(c2ccccc2)NC(=O)N(CC(=O)Nc2cc(S(=O)(=O)N3CCOCC3)ccc2OC(C)C)C1=O (centres undefined) -0.1%
COc1ccc(C(=O)CCC(=O)NCCc2c[nH]c3ccccc23)cc1 8.52%
Cc1cccc(NS(=O)(=O)c2cccs2)c1 16.6%
Cc1nc([N+](=O)[O-])c(Br)n1CC(=O)c1ccc(F)cc1 7.24%
Cc1nc([N+](=O)[O-])c(Br)n1CC(=O)c1ccc(Br)cc1 8.26%
O=[N+]([O-])c1c(Nc2ccccc2O)cc(Cl)c2nonc12 16.1%
Nc1cc(N2CCCCCC2)c2nonc2c1[N+](=O)[O-] -3.85%
Nc1cc(Nc2ccccc2)c2nonc2c1[N+](=O)[O-] -3.49%
O=[N+]([O-])c1c(Nc2ccc(O)cc2)cc(Cl)c2nonc12 20%
Cc1c(NC(=O)c2ccc(S(=O)(=O)N3CCOCC3)cc2)c(=O)n(-c2ccccc2)n1C -7.51%
OCCC1CN(Cc2cccn2-c2ccccn2)CCN1C1CCCC1 (centres undefined) -4.15%
COc1ccccc1C(c1nnnn1C1CCCC1)N1CCN2CCCC2C1 (centres undefined) 2.8%
CCC1(C)Cc2c(sc3nc(SCC(=O)c4ccccc4)[nH]c(=O)c23)CO1 (centres undefined) -14.9%
Nc1nonc1C(=O)N/N=C/c1cc2c(cc1Br)OCO2 3.06%
Nc1nonc1-n1nnc(C(=O)N/N=C/c2c(Cl)cccc2Cl)c1CSC1=NCCS1 6.32%
Nc1nonc1-n1nnc(C(=O)N/N=C/c2ccc(Br)cc2)c1CSC1=NCCS1 44.3%
Nc1nonc1C(=O)N/N=C/c1ccc(Br)o1 -2.96%
